Reference: PubChem BioAssay AID1259343 (VanderVen Lab, College of Veterinary Medicine, Cornell …, 2017)
The whole screen tested about 6,200 compounds, of which about 2,900 (47%) were called active. Cut-off read from the data, not from the text of the source: active = inhibition above about 50%; inactive = the rest. So high a share suggests a set chosen from earlier hits. The list shows a part of the results.

Experiment: Mycobacterium tuberculosis growth inhibition, primary screen (AID 1259343)
Settings: inhibition: at 10 µM, stronger effect = higher value; outcome: 10 uM

Compound	inhibition
O=c1c2ccccc2nnn1Cc1ccc(Cl)cc1	103% (active)
O=c1[nH]cc(F)c(=O)[nH]1	67.9% (active)
CCc1ccc(/C=C/S(=O)(=O)Nc2onc(C)c2C)cc1	68.3% (active)
CNC(=O)COc1ccc(-c2c(C)cccc2C)cc1	26.1% (inactive)
CCCCNC(=S)N1CC2(C)CC1CC(C)(C)C2 (stereo unspecified)	90.3% (active)
CN(C)N=Nc1nc[nH]c1C(N)=O	70% (active)
OCn1nc(-c2ccc(Cl)cc2Cl)oc1=S	75.9% (active)
O=C(Nc1cccc(O)c1)c1nn2c(C(F)(F)F)cc(-c3ccccc3)nc2c1Cl	-37.9% (inactive)
O=C(NS(=O)(=O)c1ccc(Br)s1)c1ccc(Cl)cc1Cl	82.9% (active)
NC1=NC(c2ccc(-c3ccccc3)cc2)n2c(nc3ccccc32)N1 (stereo unspecified)	26.9% (inactive)
COc1nc(C)ccc1CNC(=O)C(=O)Nc1cccc(F)c1F	8.51% (inactive)
N#Cc1c(N)sc2c1CCN(c1nccc(C(F)(F)F)n1)C2	-0.04% (inactive)
CC1(C)C2CCC1(C)C(Nc1ncnc3sccc13)C2 (stereo unspecified)	41.4% (inactive)
COc1ccc(-c2ccc(=O)n(Cc3ccccc3C)n2)cc1	27.4% (inactive)
CCc1cc(=O)[nH]c(-n2nc(C)cc2NC(=O)c2cc(Cl)ccc2OC)n1	102% (active)
COc1cc(C(=O)Nc2cc(C)cc(C)c2)cc(Cl)c1O	-11.6% (inactive)

Compound	inhibition
COc1cc(NC(=O)c2ccc(Cl)s2)cc(OC)c1	3.54% (inactive)
CCc1cc(=O)[nH]c(-n2nc(C)cc2NC(=O)c2cccc([N+](=O)[O-])c2)n1	102% (active)
CN(Cc1ccc(OC(F)F)cc1)S(=O)(=O)c1cccc(C#N)c1	28% (inactive)
CC(Cn1cccn1)NC(=O)c1ccc(Br)o1 (stereo unspecified)	22.1% (inactive)
CN(C)C(=O)CSCC(=O)O	-0.78% (inactive)
CN(C1CCCCC1)S(=O)(=O)N1CCc2ccccc21	98.1% (active)
CC(C)c1ccc(-c2noc(CN(C)c3ccccc3)n2)cc1	63.2% (active)
N#CC(=Cc1ccc2c(c1)OCCO2)C(=O)Nc1ccc(SC(F)F)cc1	84.4% (active)
O=[N+]([O-])c1cccc(-c2csc(Nc3ccc(Cl)cc3)n2)c1	88.3% (active)
N=C1C=CC(=C(c2cccc(N)c2)c2cccc(N)c2)C=C1	68.4% (active)
COC(=O)CSc1ncnc2c1nnn2Cc1ccc(F)cc1	-38.1% (inactive)
C/C(=N/OC(=O)c1ccc(-c2ccccc2)cc1)C(C)(C)C	65.6% (active)
C=CCc1c(C)nc2c(-c3ccccc3)cnn2c1NCCOC	17.5% (inactive)
c1ccc2c(c1)CCC(=NNc1nc3ccccc3s1)C2	48.5% (inactive)
O=C(Nc1ccc(Oc2ccccc2)nc1)C1CCN(C(=O)[C@@H]2C[C@@H]3C=C[C@H]2C3)CC1	56.1% (active)
